Experimental data published in PubChem BioAssay (NCI).
This is part of a sample that, as a whole, favours compounds with a hit. Of some 79,000 tested, about 15% had one in any assay. Unmarked numbers belong to inactive results. Calls of active or inactive are those of the source. Cut-off read from the data, not from the text of the source: active = growth inhibition above about 70%; inactive = the rest.

Legend:
[1] = NCI Yeast Anticancer Drug Screen. Data for the rad50 strain (AID 155);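 note: 0% = growth of vehicle-only cultures of the same strain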; conditions: S. cerevisiae rad50 strain growth inhibition, active compounds read high
Method in brief: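 Readout: growth inhibition relative to vehicle-treated cultures. Compound exposure was carried out in a genetically defined yeast strain deficient in DNA damage repair.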

[2] = NCI Yeast Anticancer Drug Screen. Data for the mec2-1 strain (AID 157); conditions: S. cerevisiae mec2-1 strain, active compounds read high
Method in brief: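 Strain: mec2-1 (DNA repair/cell cycle alteration). Compound exposure, then growth measured; inhibition expressed relative to vehicle.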

[3] = NCI Yeast Anticancer Drug Screen. Data for the sgs1 mgt1 strain (AID 161);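 note: 0% = growth of cultures given vehicle only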; conditions: S. cerevisiae sgs1 mgt1 strain, active compounds read high
Method in brief: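 Genetically altered yeast, compound exposure, growth inhibition relative to vehicle.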

[4] = NCI Yeast Anticancer Drug Screen. Data for the cln2 rad14 strain (AID 165);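 note: 0% = growth equal to vehicle treated cultures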; conditions: S. cerevisiae cln2 rad14 strain, active compounds read high
Method in brief: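 Compounds are applied to the cln2 rad14 yeast strain, and growth is then compared with that of vehicle-treated cultures to give inhibition.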

[5] = NCI Yeast Anticancer Drug Screen. Data for the bub3 strain (AID 167); conditions: S. cerevisiae bub3 mutant strain, active compounds read high
Method in brief: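 Readout: yeast growth inhibition, expressed relative to vehicle-only wells. The test organism is a mutant strain from a panel with lesions in DNA repair or checkpoint genes.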

[6] = NCI Yeast Anticancer Drug Screen. Data for the mlh1 rad18 strain (AID 175); conditions: S. cerevisiae mlh1 rad18 strain growth inhibition, active compounds read high
Method in brief: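 Read-out is yeast growth inhibition, calculated against vehicle-only controls. The compound was applied to a strain engineered with DNA damage repair alterations.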

[7] = at 5.0 µM (retest, dose inferred, filed as 0.5)
[8] = at 50.0 µM (retest, dose inferred, filed as 5.0)

| Compound | growth inhibition [1, 7] | growth inhibition [1, 8] | growth inhibition ([1]; at 50.0 µM) | growth inhibition [2, 7] | growth inhibition [2, 8] | growth inhibition ([2]; at 50.0 µM) | growth inhibition [3, 7] | growth inhibition [3, 8] | growth inhibition ([3]; at 50.0 µM) | growth inhibition [4, 7] | growth inhibition [4, 8] | growth inhibition ([4]; at 50.0 µM) | growth inhibition [5, 7] | growth inhibition [5, 8] | growth inhibition ([5]; at 50.0 µM) | growth inhibition [6, 7] | growth inhibition [6, 8] | growth inhibition ([6]; at 50.0 µM) |
| --- | --- | --- | --- | --- | --- | --- | --- | --- | --- | --- | --- | --- | --- | --- | --- | --- | --- | --- |
| Cc1c(NC(=O)CCl)c(=O)oc2c(C)c3occc(=O)c3cc12 | 59% | 97% (active) | 96.8% (active) | 16% | 93% (active) | 83.8% (active) | 7% | 89% (active) | 90.8% (active) | 10% | 85% (active) | 29.3% | 10% | 91% (active) | 79.2% (active) | 13% | 94% (active) | 92% (active) |
| CNCCCNc1c2cc(OC)ccc2nc2cccc([N+](=O)[O-])c12 | 9% | 96% (active) | 82.8% (active) | -10% | 97% (active) | 88.2% (active) | 49% | 94% (active) | 78.3% (active) | 41% | 98% (active) | 85.3% (active) | -31% | 52% | 55.5% | 41% | 97% (active) | 78.6% (active) |
| O=C(Nc1ccccc1)O/N=C1/CCCC/C1=C\c1ccccc1 | 26% | 77% (active) | 88.4% (active) | 41% | 85% (active) | 90.1% (active) | 57% | 86% (active) | 88.3% (active) | 65% | 85% (active) | 84.4% (active) | 54% | 87% (active) | 81.6% (active) | 35% | 88% (active) | 84.1% (active) |
| NC(=S)C(=S)N=Cc1c(N)[nH]n(-c2ccccc2)c1=O | -13% | -1% | 57.8% | -10% | 15% | 48.8% | 9% | 3% | 53.8% | 32% | 26% | 61.6% | 19% | 37% | -10.6% | -4% | 15% | 44.6% |
| CC(=O)Oc1c(C)cc(C)cc1Cc1cc(C(C)=O)cc(Cc2cc(C)cc(C)c2OC(C)=O)c1OC(C)=O | 30% | 91% (active) | 94.5% (active) | 17% | 88% (active) | 93.2% (active) | 47% | 91% (active) | 95.6% (active) | 28% | 88% (active) | 97% (active) | 22% | 87% (active) | 94.3% (active) | 46% | 91% (active) | 92.5% (active) |
| Cc1ccccc1-n1c(N)c(-c2nc3ccccc3[nH]2)sc1=S | 36% | 45% | 81.2% (active) | 22% | 50% | 70.7% (active) | 42% | 57% | 68.2% | 37% | 44% | 70.4% (active) | 41% | 55% | 83.1% (active) | 42% | 61% | 80.2% (active) |
| COc1cc2c[n+](C)c3c4cc(OC)c(OCc5ccccc5)cc4c(OCc4ccccc4)cc3c2cc1OC | 33% | 96% (active) | 59.4% | 14% | 93% (active) | 53.7% | 0% | 94% (active) | 51.1% | 5% | 91% (active) | 96.6% (active) | 16% | 95% (active) | 93.5% (active) | 18% | 95% (active) | 65.8% |
| O=Cc1ccc2c(c1)CC1(C2)Cc2ccc3c(c2C1)CCC3 (configuration not stated) | -1% | 68% | 92.9% (active) | 0% | 78% (active) | 89.3% (active) | 14% | 81% (active) | 87.6% (active) | -2% | 41% | 73% (active) | -1% | 74% (active) | 91.5% (active) | 1% | 74% (active) | 84.8% (active) |
| CN(C)S(=O)(=O)c1cc(Cl)ccc1NN | -114% | -20% | 59.6% | -44% | -41% | 36.9% | -56% | -21% | 44% | -41% | -22% | 19.2% | -71% | -14% | 78.4% (active) | -119% | -32% | 48.6% |
